Shiga inhibitor: inhibitors of Shiga toxin in Vero cells. 290,000 compounds, 9.2% hits. inhibition, % at 38.7 µM. Vero cells, Shiga toxin protein synthesis inhibition reporter; in the data active = inhibition mostly above about 28%, no sharp cut-off; inactive = mostly below about 43%
LmPK inh: inhibitors of Leishmania mexicana pyruvate kinase. 290,000 compounds, 0.37% hits. Q27686. purified LmPK, Kinase-Glo ATP luminescence, 1 h. Potency, µM (highest dose often 57.5 µM), most hits filed as inhibitors
Target sequence (Q27686 whole entry, looked up): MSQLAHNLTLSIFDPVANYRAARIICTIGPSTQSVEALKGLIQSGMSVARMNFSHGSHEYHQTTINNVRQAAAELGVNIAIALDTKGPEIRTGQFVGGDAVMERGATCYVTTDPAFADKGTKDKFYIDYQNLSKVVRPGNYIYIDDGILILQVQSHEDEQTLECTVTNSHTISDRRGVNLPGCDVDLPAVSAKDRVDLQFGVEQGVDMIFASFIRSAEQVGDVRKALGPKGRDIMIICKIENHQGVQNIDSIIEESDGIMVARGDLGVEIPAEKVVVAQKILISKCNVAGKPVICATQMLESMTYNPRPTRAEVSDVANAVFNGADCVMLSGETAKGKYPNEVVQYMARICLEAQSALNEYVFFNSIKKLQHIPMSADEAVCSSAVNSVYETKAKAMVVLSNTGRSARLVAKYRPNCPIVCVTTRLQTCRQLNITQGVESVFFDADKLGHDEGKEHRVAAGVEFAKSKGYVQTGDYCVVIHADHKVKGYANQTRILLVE
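Screened at intermediate enzyme activity to detect both inhibitors and activators: LmPK at 0.1 nM, with a 0.5 nM enzyme column as activation reference. PEP 0.5 mM, ADP 0.1 mM; ATP detected by luminescence after 1 h.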
TbPYK inhibitor: T. brucei pyruvate kinase inhibition. Potency, µM (doses to about 76.8 µM), usual class: inhibitors. 410,000 compounds, 0.12% hits. TbPYK enzyme, Kinase-Glo Plus ATP luminescence, 45 min. Q57TT1; note: nearly all actives have a fitted effect of over 50% in size
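ADP (130 uM final) triggers the TbPYK reaction after compound addition; incubation is 45 min at room temperature. Kinase-Glo Plus is then added and luminescence imaged. Normalized data are fitted to concentration-effect curves.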
Cycloheximide cs: counter-screen for Shiga toxin inhibitors: cycloheximide protein synthesis inhibition; cell reporter, cycloheximide protein synthesis inhibition counterscreen; max response, %; 300,000 compounds, 12% hits; in the data active = max response mostly above about 13%, no sharp cut-off; inactive = mostly below about 14%; note: read at 38.3 µM for the half of the compounds with a filed dose
RE007 growth inh: less growth of the S. pombe RE007 Vpr strain. S. pombe RE007 Vpr strain, BacTiter-Glo ATP luminescence, 24 h. Potency, µM (titrated, usually from 92.2 µM), usual class: inhibitors. 360,000 compounds, 0.21% hits. AID 651644; active = well fitted falling curve with a large enough effect; inconclusive = small, poorly fitted or top-dose-only effect; inactive = no such curve, though single readings can be large or run the other way; note: nearly all actives have a fitted effect of over 50% in size
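Fission yeast strain RE007, carrying one chromosomally integrated HIV-1 vpr copy, was seeded at OD 0.01 in PMG+AL medium with 23 nL pinned compound. After 24 h at 30 °C and 99% humidity, viability was read by BacTiter-Glo luminescence.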
Giardia FBPA inh: Giardia lamblia aldolase inhibition. Potency, µM (top dose mostly 59.6 µM), usual class: inhibitors. purified Giardia FBPA. A8B2U2. 290,000 compounds, 0.71% hits; note: nearly all actives have a fitted effect of over 55% in size
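40 nM FBPA preincubated 10 min at RT with compound (up to 57.5 uM final), then substrate plus GAPDH/TPI/NAD/arsenate coupling and diaphorase/resazurin added. Fluorescence read after 20 min at RT, 525/598 nm.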
Hits are given with their value. The full list was thinned out, with hits kept by preference. Unless noted, calls come from the whole dose curve; as a rule, active = well fitted curve in the direction sought with a large enough effect; inconclusive = small, poorly fitted or top-dose-only effect, or another doubt; inactive = no such curve, though single readings can be large; an effect the other way counts as inactive or inconclusive.

For O=C(COC(=O)c1cnccn1)Nc1ccccc1-c1ccccc1 the results were TbPYK inhibitor inactive and RE007 growth inh inactive.
O=S(=O)(Nc1nccs1)c1ccc(F)cc1 was read as Shiga inhibitor 59, LmPK inh inactive, TbPYK inhibitor inactive, Cycloheximide cs 38, RE007 growth inh inactive and Giardia FBPA inh inactive.
For O=C(NC1CCOCC1)C1CCC(=O)N(CCc2cccc(F)c2)C1 (configuration not stated) the results were Shiga inhibitor inactive, LmPK inh inactive, TbPYK inhibitor inactive, Cycloheximide cs inactive and RE007 growth inh inactive.
`CCN1CCN(c2c(S(=O)(=O)c3ccc(C)c(C)c3)cnc3ccc(F)cc23)CC1` gave Shiga inhibitor inactive, LmPK inh inactive, TbPYK inhibitor inactive, Cycloheximide cs inactive, RE007 growth inh inactive and Giardia FBPA inh inactive.
Cc1ccc(-c2noc(CCCc3ccccc3)n2)cc1 was read as Shiga inhibitor 62, LmPK inh inactive, TbPYK inhibitor inactive, Cycloheximide cs 31, RE007 growth inh inactive and Giardia FBPA inh inactive.
For O=C(Nc1cccnc1)c1cc(-c2ccc(F)cc2)on1 the results were Shiga inhibitor 92, LmPK inh inactive, TbPYK inhibitor inactive, Cycloheximide cs 53, RE007 growth inh inactive and Giardia FBPA inh inactive.
For CC1CC(C)CN(c2oc(Cc3ccccc3)nc2C#N)C1 (configuration not stated) the results were Shiga inhibitor inactive, LmPK inh inactive, TbPYK inhibitor inactive, Cycloheximide cs inactive, RE007 growth inh inactive and Giardia FBPA inh inactive.
`Cc1cccnc1Nc1nc(-c2ccccn2)cs1` gave Shiga inhibitor 126, LmPK inh inactive, TbPYK inhibitor inactive, Cycloheximide cs 47, RE007 growth inh 40µM and Giardia FBPA inh inconclusive.
Screening Cc1csc(C(=O)O)c1NC(=O)c1cccc([N+](=O)[O-])c1 returned Shiga inhibitor inactive, LmPK inh inactive, TbPYK inhibitor inactive, Cycloheximide cs inactive, RE007 growth inh inactive and Giardia FBPA inh inactive.
For CC(=O)c1ccc(OCc2ncc(C(F)(F)F)cc2Cl)cc1 the results were Shiga inhibitor 76, LmPK inh inactive, TbPYK inhibitor inactive, Cycloheximide cs 36, RE007 growth inh inactive and Giardia FBPA inh inactive.
`O=C(COC(=O)c1cccnc1Nc1ccccc1F)NC1CC1` gave Shiga inhibitor inactive, LmPK inh inactive, TbPYK inhibitor inactive, Cycloheximide cs 14, RE007 growth inh inactive and Giardia FBPA inh inactive.
Screening O=C(Nc1nccs1)c1ccccc1Br returned Shiga inhibitor inactive, LmPK inh inactive, TbPYK inhibitor inactive, Cycloheximide cs 28, RE007 growth inh inactive and Giardia FBPA inh inactive.
CC1(C(=O)NCc2ccccc2)CN(S(C)(=O)=O)CC(=O)N1Cc1cccs1 (configuration not stated) was read as RE007 growth inh inactive.
Screening C=CCn1c(SCC(=O)NCC2CCCO2)nnc1-c1ccncc1 (configuration not stated) returned TbPYK inhibitor inactive and RE007 growth inh inactive.
Oc1cccc(/C=N/NP(=S)(c2ccccc2)c2ccccc2)c1 was read as Shiga inhibitor inactive, LmPK inh inactive, TbPYK inhibitor inactive, Cycloheximide cs 13.9, RE007 growth inh inactive and Giardia FBPA inh inactive.
Screening Nc1ccccc1SCc1cn2ccccc2n1 returned Shiga inhibitor 55, LmPK inh inactive, TbPYK inhibitor inactive, Cycloheximide cs 68, RE007 growth inh inactive and Giardia FBPA inh inactive.
`Fc1ccc2nc(Nc3nc4c(F)cccc4s3)sc2c1` gave Shiga inhibitor 42, LmPK inh inactive, TbPYK inhibitor inactive, Cycloheximide cs 45, RE007 growth inh inactive and Giardia FBPA inh inactive.
O=C1C(C=NCCCN2CCOCC2)=C(O)c2ccccc21 was read as Shiga inhibitor 59.5, LmPK inh inactive, TbPYK inhibitor inactive, Cycloheximide cs 27.5, RE007 growth inh inactive and Giardia FBPA inh inactive.
CC(C)(C)NC(=O)/C=C/c1ccc(C(F)(F)F)cc1 was read as Shiga inhibitor 96, LmPK inh inactive, TbPYK inhibitor inactive, Cycloheximide cs 76, RE007 growth inh inactive and Giardia FBPA inh inactive.
`Cc1cc(=O)oc2cc(NC(=O)c3cccc(S(C)(=O)=O)c3)ccc12` gave Shiga inhibitor inactive, LmPK inh inactive, TbPYK inhibitor inactive, Cycloheximide cs inactive, RE007 growth inh inactive and Giardia FBPA inh inactive.
`Cc1cccc2c(=O)c(C(=O)NCc3cccs3)c[nH]c12` gave TbPYK inhibitor inactive and RE007 growth inh inactive.
O=C(Nc1nnc(S(=O)(=O)N2CCCC2)s1)c1ccc(F)cc1 was read as TbPYK inhibitor inactive.
CCCOc1ccccc1N1C(=O)CC(N(O)c2ccccc2)C1=O (configuration not stated) was read as Shiga inhibitor inactive, LmPK inh inactive, TbPYK inhibitor inactive, Cycloheximide cs 14, RE007 growth inh inactive and Giardia FBPA inh inactive.
`Cc1ccc(CNc2ccc3cc(S(=O)(=O)N4CCCCC4)ccc3n2)cc1` gave TbPYK inhibitor inactive.
For CCO/C=C1\C(=O)N(c2ccccc2)C(=O)c2ccccc21 the results were Shiga inhibitor 69, LmPK inh inactive, TbPYK inhibitor inactive, Cycloheximide cs 40, RE007 growth inh inactive and Giardia FBPA inh inactive.
COc1ccccc1C(=O)OCC(=O)c1cccc([N+](=O)[O-])c1 was read as Shiga inhibitor inactive, LmPK inh inactive, TbPYK inhibitor inactive, Cycloheximide cs 28, RE007 growth inh inactive and Giardia FBPA inh inactive.
For O=C(CN1CCCCCC1)N/N=C/c1cccc(Cl)c1Cl the results were Shiga inhibitor 105.0, LmPK inh inactive, TbPYK inhibitor inactive, Cycloheximide cs 24.4, RE007 growth inh inactive and Giardia FBPA inh inactive.
Screening CC(NC(=O)N1CCN(c2ccccc2F)CC1)c1ccc(F)c(F)c1 (configuration not stated) returned Shiga inhibitor inactive, LmPK inh inactive, TbPYK inhibitor inactive, Cycloheximide cs inactive, RE007 growth inh inactive and Giardia FBPA inh inactive.
`CCOC(=O)C1=CC[C@H]2c3c(c4ccccc4n3C)C(=O)C1N2C(=O)OC(C)(C)C` gave TbPYK inhibitor inactive and RE007 growth inh inactive.
O=c1c2ccccc2oc2ccccc12 was read as Giardia FBPA inh inactive.

Compound activity (PubChem)
